This is part of a sample that, as a whole, favours compounds with a hit. Of some 83,000 tested, about 20% had one in any assay.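 Negative percent growth values reflect cell death: -40 means 40% of the cells present at the start died, and -100 means all died.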 Values without a mark were called inactive. Calls of active or inactive are those of the source. Rule for the calls: active = growth percent below 10; inactive = the rest.
Tests used:
Test in all cases: NCI-60 one-dose screen, 48 h (100 = growth as untreated, 0 = no growth, -100 = all killed)
Settings in all cases: 10 µM unless noted
[1] = tested on: NCI-H23 lung
[2] = tested on: NCI-H226 lung
[3] = tested on: NCI-H322M lung
[4] = tested on: HOP-62 NSCLC
[5] = tested on: NCI-H460 lung
[6] = tested on: NCI-H522 lung
[7] = tested on: A549/ATCC NSCLC
[8] = tested on: 786-0 renal
[9] = tested on: COLO 205 colon
[10] = tested on: DU-145 prostate
[11] = tested on: K-562 leukemia
[12] = tested on: MALME-3M melanoma
[13] = tested on: MDA-MB-231 breast
[14] = tested on: RXF 393 renal
[15] = tested on: SF-268 CNS
[16] = tested on: SF-295 CNS
[17] = tested on: SF-539 CNS
[18] = tested on: UACC-257 melanoma
[19] = tested on: M14 melanoma

Compound	growth [1] [%]	growth [2] [%]	growth [3] [%]	growth [4]	growth [5]	growth [6]	growth [7]	growth [8]	growth [9] [%]	growth [10]	growth [11]	growth [12] [%]	growth [13]	growth [14] [%]	growth [15] [%]	growth [16]	growth [17]	growth [18] [%]	growth [19]
Cc1nc(N)nc2c1CCC(Nc1ccccc1)S2 (centres undefined)	104	99.1	101	112%	109%	91%	97.6%	103%	107	106%	93.4%	96.3	106%	107	94.7	104%	96.7%	101	108%
O=C(O)c1ccccc1Oc1cc(-c2ccco2)nc(OCCN2CCOCC2)n1	106	97	94.6	99.9%	116%	92.1%	106%	96.5%	103	113%	107%	98.3	98.8%	115	114	102%	108%	108	99.1%
CCCCOc1nc2ccc(C)cc2cc1/C=C/C(=O)/C=C(O)/C=C/c1cc2cc(C)ccc2nc1OCCCC	92	102	92	87.3%	106%	85%	91.7%	96.5%	114	112%	99.2%	118	103%	108	103	101%	103%	89.4	98.4%
COc1cc2c(c(OC)c1O)C(=O)C(OC)C(c1ccc(O)c(O)c1)O2 (centres undefined)	24.7	16.8	37	42.3%	4.55% (active)	-11.9% (active)	17.7%	17%	88	5.45% (active)	6.8% (active)	52.2	-8.18% (active)	17.1	24.6	-6.27% (active)	-23% (active)	69.1	-3.36% (active)
CC1=C(O)C(=O)CC1	96.3	100	103	120%	109%	115%	88.8%	105%	116	112%	106%	104	108%	102	110	94.9%	111%	97.4	105%
CC(C)CCSc1nc(Nc2ccccc2)c(C#N)c(-c2ccc(F)cc2)n1	74.4	90.7	49.8	56.5%	6.55% (active)	61%	25.3%	-9.8% (active)	18.6	82.3%	38.8%	68.4	46.2%	82	79.1	34.5%	52.7%	52.7	70.1%
O=[N+]([O-])c1ccc(SSc2ccc([N+](=O)[O-])cc2Cl)c(Cl)c1	89	87.5	98.2	112%	92.2%	85.1%	96.3%	102%	127	99.5%	77.8%	90.8	78.2%	120	103	97.2%	119%	118	103%
N/C(=N\OC(=O)c1ccccc1)C(C(=O)NOC(=O)c1ccccc1)C1CCCCC1 (centres undefined)	49.3	100	84.7	-7% (active)	34.5%	-46.9% (active)	1.51% (active)	76%	77.3	57.7%	2.85% (active)	85.3	81.8%	82.1	31.9	41.6%	75.1%	92.2	75.2%
COc1cccc(N2CCN(c3ncnc4cc[nH]c34)CC2)c1	42.8	55.1	94	34.2%	66.9%	51.5%	60.2%	70.9%	88.2	90.6%	37.7%	75.1	84.4%	99.3	90.7	44.2%	72.8%	47.5	58.2%
CCCCOC(=O)c1cc(O)c(O)c(O)c1	88.2	96.7	86.5	76.2%	58.9%	-1.17% (active)	64.7%	79.2%	101	74%	66.3%	122	66.4%	82	53.5	102%	48.5%	96.4	84.1%
COc1cc(OC)c2sc(-c3ccc(-n4cncc4-c4ccc(OC)c(N)c4)cc3)nc2c1	87.4	94	105	117%	78%	79.9%	62.7%	79.2%	111	93.5%	54.7%	82.4	75.5%	75.4	87.3	69.4%	84.1%	94.3	79.9%

From PubChem BioAssay (NCI)
